High-throughput results: PubChem, several laboratories
KKLEB tox = CF airway cell cytotoxicity counter-screen; KKLEB CF airway cells viability, ATPlite luminescence, overnight; active compounds read low; cells stimulated with P. aeruginosa culture filtrate; activity change (cytotoxicity), % at 5 µM; 360,000 compounds, 0.36% hits; AID 602141;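 active = corrected activity change at or below -50% at 5 µM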
Mdm2 MdmX PPI = inhibitors of human Mdm2/MdmX interaction; SaOS-2 split-luciferase Mdm2/MdmX complementation, luminescence; O15151+Q00987; 330,000 compounds, 3% hits; inhibition, % at 8 µM;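 active = inhibition of at least 50% at 8 µM in the primary screen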
ABHD5 PLIN5 PPI = inhibitors of human ABHD5-perilipin-5 interaction; Split G. princeps luciferase complementation, luminescence, 4 h; inhibition, % at 4 µM; 360,000 compounds, 0.78% hits; AID 602281;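 active = inhibition above the mean inhibition across every tested compound plus 3 SD, cut at about 22% in these data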
Target sequence (Q00G26 whole entry, looked up): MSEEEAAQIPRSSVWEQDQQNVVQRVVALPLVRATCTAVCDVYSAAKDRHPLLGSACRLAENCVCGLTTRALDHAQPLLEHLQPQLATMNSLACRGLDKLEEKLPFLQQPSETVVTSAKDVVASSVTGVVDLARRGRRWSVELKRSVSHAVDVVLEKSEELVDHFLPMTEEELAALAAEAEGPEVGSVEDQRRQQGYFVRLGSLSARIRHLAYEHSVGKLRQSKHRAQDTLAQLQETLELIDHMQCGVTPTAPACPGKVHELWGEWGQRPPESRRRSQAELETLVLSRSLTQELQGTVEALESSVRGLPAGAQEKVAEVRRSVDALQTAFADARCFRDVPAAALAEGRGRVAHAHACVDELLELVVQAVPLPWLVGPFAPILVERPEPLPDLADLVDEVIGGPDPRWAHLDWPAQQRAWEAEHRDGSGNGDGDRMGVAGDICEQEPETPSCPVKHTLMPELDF
Target sequence (Q8WTS1 whole entry, looked up): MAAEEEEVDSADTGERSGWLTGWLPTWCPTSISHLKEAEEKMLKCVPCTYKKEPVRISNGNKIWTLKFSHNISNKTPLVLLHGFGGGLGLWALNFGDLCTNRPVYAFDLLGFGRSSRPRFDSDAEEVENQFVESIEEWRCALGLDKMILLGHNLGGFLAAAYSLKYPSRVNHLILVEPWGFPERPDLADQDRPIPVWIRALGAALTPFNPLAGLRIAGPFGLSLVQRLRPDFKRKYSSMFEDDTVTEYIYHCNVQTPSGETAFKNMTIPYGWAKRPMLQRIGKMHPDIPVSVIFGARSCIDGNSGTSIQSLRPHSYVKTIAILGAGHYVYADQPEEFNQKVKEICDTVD
Peg3 promoter = inhibitors of Peg3 promoter; HeLa PEG-Prom luciferase reporter, luminescence, overnight; inhibition, % at 20 µM; 360,000 compounds, 1.7% hits; AID 588405;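 active = inhibition of at least 50% at 20 µM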
HIF-2a inh = HIF-2a inhibition; 786-0 RCC cells HIF-2a reporter, luciferase luminescence, overnight; inhibition, % at 18.8 µM; 360,000 compounds, 0.72% hits;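 active = inhibition of the luminescence signal of 40% or more relative to plate controls, in a single-dose primary screen at 18.75 µM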
CF NFkB block = inhibitors of cystic fibrosis induced NF-kB; 360,000 compounds, 0.86% hits; KKLEB NF-kB-GFP reporter, PAF-induced, GFP fluorescence overnight; inhibition, % at 5 µM;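 active = at least 50% inhibition at 5 µM, scaled per plate between neutral and stimulator controls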;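 also: PAF is a Pseudomonas aeruginosa culture filtrate used as stimulus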
Mdm2 MdmX conf = confirmation of human Mdm2/MdmX interaction inhibitors | Mdm2-MdmX binding, luminescent assay | 10,000 compounds, 55% hits | inhibition, % at 8 µM | shares compounds with Mdm2 MdmX PPI; in the data active = inhibition above about 40%
Full FLuc ctr = counter-screen for Mdm2/MdmX inhibitors: full-length luciferase | shares compounds with Mdm2 MdmX PPI | SaOS-2 full-length luciferase counterscreen, luminescence | inhibition, % at 8 µM | 6,200 compounds, 77% hits | AID 504607;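 active = mean inhibition at 8 µM reaching about 37%, which flags the compound as non-specific, limit read from the data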;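 also: p53-null SaOS-2 cells with luciferase driven by a doxycycline-inducible promoter; compound on cells about two nights before reading with doxycycline added after day one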
A number is an active result; - = inactive; . = no result shown. Shown are actives, neighbours in structure and some others; about 4.6% of the full set was active somewhere.

SMILES	KKLEB tox	Mdm2 MdmX PPI	ABHD5 PLIN5 PPI	Peg3 promoter	HIF-2a inh	CF NFkB block	Mdm2 MdmX conf	Full FLuc ctr
Clc1cccc(Cl)c1Cn1cnc2c(N3CCCCCC3)ncnc21	-	79	-	-	-	-	-	.
Cn1cc(/C=N/n2cnc3sc4c(c3c2=O)CCCC4)c2ccccc21	-	-	-	-	-	-	.	.
CN(C)CCNC=C(C(=O)Nc1ccc(Cl)cc1Cl)C(=O)Nc1ccc(Cl)cc1Cl	-	76	-	91	-	-	-	.
CNC(=O)c1ccc(Oc2ccc(C(=O)NC)cc2)cc1	-	-	-	-	-	-	.	.
c1ccc(-c2nc3c4ccccc4ccn3c2Cc2ccsc2)cc1	-	.	-	-	-	-	.	.
CN(C)CC/C=C1/c2ccccc2CS(=O)(=O)c2ccccc21	-	-	-	-	-	-	.	.
O=[N+]([O-])c1ccc(COc2ccc(-c3[nH]ncc3-c3ccc(Cl)cc3)c(O)c2)cc1	-	82	-	-	-	-	51	43
CC(=O)Nc1ccc(OCC(=O)c2cc(C)ccc2C)cc1	-	-	-	-	-	-	.	.
COc1cc2c(cc1NC(=O)c1ccc(C(C)(C)C)cc1)CCCC2	-	69	-	-	-	-	74	62
O=C1C=C(c2cc3ccccc3s2)C[C@@H](c2ccc3c(c2)OCO3)C1	-	67	-	-	-	-	41	101
C/C(=N\NC(=O)c1c[nH]c2ccccc12)c1ccccn1	-	-	-	-	-	-	.	.
COCCN(Cc1ccco1)C(=O)C1CCCN(c2ncnc3c2nc2n3CCCCC2)C1 (configuration not stated)	-	-	-	-	-	-	.	.
CCOc1cc(S(=O)(=O)n2ccnc2)ccc1Br	-	-	-	-	-	-	.	.
COc1cccc(NC(=O)CSc2nnc(-c3cc(C)n(-c4ccccc4)c3C)o2)c1	-	82	-	-	42	-	83	59
O=C1NC[C@H](CCCCN2C[C@H](Cc3ccc(O)cc3)N(Cc3ccccc3)C(=O)C2=O)N(CCc2ccc(O)cc2)C1=O	.	.	-	.	-	.	.	.
CCN(CC)CCn1c(=N)n(CCOc2ccccc2)c2ccccc21	-	50	-	-	-	-	61	62
O=C(CN1CCN(S(=O)(=O)c2ccccc2F)CC1)N1CCc2ccccc2C1	-	-	-	-	-	-	.	.
Cc1ccc(-c2nc3c(c(=O)c4ccccc4n3C)c(=O)n2-c2ccc(F)cc2)cc1	-	-	-	-	-	-	.	.
Cc1cccnc1NCc1ccc(O)c2ncccc12	-	57	-	-	-	-	-	.
O=C(c1cccc(Cl)c1)c1nn(-c2ccccc2)c(=O)cc1C(F)(F)F	-	77	-	-	-	-	-	.
CCN(CC(O)COc1ccc(OCC(O)CN(CC)C2CCCCC2)cc1)C1CCCCC1 (configuration not stated)	-	69.2	-	-	-	-	-	.
CC1CC(C)CN(S(=O)(=O)c2ccc(NC(=O)c3ccc(=O)[nH]c3)cc2)C1 (configuration not stated)	-	59	-	-	-	-	51	74
Cc1ccc(/C=N/NC(=O)c2cc3c(s2)CCCC3)o1	-	-	-	-	-	-	.	.
CCOC(=O)[C@H]1[C@H]2COc3ccc(Br)cc3[C@@H]2N2C(=O)CN(CC3CCCO3)C(=O)[C@@]12C (some centres not stated)	-	-	-	-	-	-	.	.
COc1ccc(C(=O)C(CN2CCOCC2)c2ccccc2)cc1 (configuration not stated)	-61	80	-	98	-	54	81	-
SMILES	KKLEB tox	Mdm2 MdmX PPI	ABHD5 PLIN5 PPI	Peg3 promoter	HIF-2a inh	CF NFkB block	Mdm2 MdmX conf	Full FLuc ctr
CCCC(=O)NC(c1cccs1)c1cc([N+](=O)[O-])c2cccnc2c1O (configuration not stated)	-	.	-	54	-	-	.	.
Cc1sc2ncnc(N3CCC(C(=O)N(C)CC(=O)Nc4ccc(Cl)c(C(F)(F)F)c4)CC3)c2c1C	-	80.8	-	64.4	-	-	54.7	-
COc1ccccc1NC(=O)c1cc(C)oc1C	-	-	-	-	-	-	.	.
CC(C)(C)n1nnnc1C(c1ccc(Cl)cc1)N(Cc1cccnc1)Cc1ccco1 (configuration not stated)	-	-	-	-	-	-	.	.
S=C(NCCCc1cnc[nH]1)NCCCN(Cc1ccccc1)c1ccc(Br)cn1	-	.	-	-	-	-	.	.
CCOc1ccc(N/C(N)=N/c2nc(CSc3nnc(C)s3)cc(=O)[nH]2)cc1	-	67	-	-	-	-	56	81
O=C(Oc1c(-c2ccccc2)c(=O)n2c3c(cccc13)CC2)c1ccco1	-	54	-	-	-	-	-	.
CC(C)c1ccc(C2C3=C(COC3=O)Nc3cc4c(cc32)OCO4)cc1 (configuration not stated)	-	76	-	-	-	-	62	94
CSc1ccc(Cl)c(C(=O)Nc2ccc(Cl)cn2)c1	-	-	-	-	-	-	.	.
CCN1CCN(Cc2ccc(NC(=O)c3ccc(C)c(NC(=O)c4cccc(-c5cn[nH]c(=O)c5)c4)c3)cc2C(F)(F)F)CC1	-	84	-	-	-	72	46	-
CC(C)(C)NC(=O)C(c1ccc(-c2ccccc2)cc1)N(C[C@H]1CC[C@@H]([C@@H]2CC[C@H](CO)O2)O1)C(=O)c1ccc(-c2ccccc2)cc1 (some centres not stated)	-	88	-	-	-	-	47	52
COc1cccc(NCc2cc3c(C(C)(C)C)nn(-c4ccccc4)c3[nH]c2=O)c1	-	-	-	-	-	-	.	.
c1ccc(C[C@H]2COc3c4ccccc4nn32)cc1	.	.	-	.	-	.	.	.
CCOc1ccc(C(=O)N/N=C(\c2ccccc2)c2ccccn2)cc1	-	71	-	-	-	-	87	-
N#Cc1cccc(S(=O)(=O)NNC(=O)C23CC4CC(CC(C4)C2)C3)c1	-	-	-	-	-	-	.	.
COc1cc(-n2c(=O)c3ccccc3n(CC(=O)c3ccccc3)c2=O)cc(OC)c1OC	-	83	-	-	-	-	-	.
OC[C@H]1O[C@@H](c2nc(-c3cccc4ccccc34)no2)[C@H](O)[C@@H]1O	-	.	-	-	-	-	.	.
CC(NC(C(=O)c1ccccc1)c1ccccc1)c1ccccc1 (configuration not stated)	-	.	-	-	-	-	.	.
O=C(Nc1ccc(OCC(F)(F)C(F)F)c(C(F)(F)F)c1)c1ccccc1	-	-	-	-	-	-	.	.
CCc1c(C)sc2nc(C(C)C)nc(SCC(=O)N3CCc4ccccc4C3)c12	.	94.7	.	.	.	.	57.5	74.3
